PubChem BioAssay (NCI)
Compounds without any hit were thinned out: in the full panel of roughly 83,000, 20% have a hit.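 Values shown are percent growth following 48 h exposure of cells in 96-well plates to a single concentration of compound; below 10 was considered active.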 Values without a mark were called inactive. Activity calls are given as the source filed them.

Key:
Assay in all cases: NCI-60 one-dose screen, 48 h (100 = growth as untreated, 0 = no growth, -100 = all killed)
Details in all cases: 10 µM unless noted
[1] = system: SK-MEL-2 melanoma
[2] = system: EKVX NSCLC
[3] = system: SN12C renal
[4] = system: UO-31 renal
[5] = system: TK-10 renal
[6] = system: ACHN renal
[7] = system: CAKI-1 renal
[8] = system: A498 renal
[9] = system: CCRF-CEM leukemia
[10] = system: RPMI-8226 leukemia
[11] = system: OVCAR-8 ovarian
[12] = system: OVCAR-5 ovarian
[13] = system: OVCAR-4 ovarian
[14] = system: SK-OV-3 ovarian
[15] = system: IGROV1 ovarian
[16] = system: OVCAR-3 ovarian
[17] = system: HS 578T breast
[18] = system: NCI/ADR-RES ovarian
[19] = system: MOLT-4 leukemia
[20] = system: SR leukemia

SMILES | growth [1] | growth [2] | growth [3] | growth [4] | growth [5] | growth [6] | growth [7] | growth [8] | growth [9] | growth [10] | growth [11] | growth [12] | growth [13] | growth [14] | growth [15] | growth [16] | growth [17] | growth [18] | growth [19] | growth [20]
CC(=O)/C(=C/c1cccc(Cl)c1)C(=O)c1ccccc1 | 94.9% | 98.6% | 100% | 72.1% | 96.6% | 88.6% | 95.3% | 119% | 40.2% | 16.8% | 85.2% | 94.1% | 89.6% | 96.3% | 83% | 96.1% | 94.7% | 75.8% | – | –
O=S(=O)(Nc1ccc(Cl)cc1Cl)c1ccc(-c2cnc(C3CC3)o2)cc1 | 33.3% | 38.1% | 51.4% | 53.7% | 48.4% | 53.6% | 38.8% | -21% (active) | 18.6% | 21.6% | 26.5% | 40.2% | 52.6% | 41.6% | – | -17.8% (active) | 9.44% (active) | 0.514% (active) | 24.3% | –
CCN1CCN(Cc2ccc(NC(=O)Nc3nc4ccc(Oc5ccnc(C(=O)NC)c5)cc4s3)cc2C(F)(F)F)CC1 | -22.8% (active) | 14.2% | -75.4% (active) | -80.5% (active) | -35.9% (active) | -84.5% (active) | -44.2% (active) | -33.4% (active) | 0.0502% (active) | -22.9% (active) | -18.6% (active) | -40.6% (active) | -64.1% (active) | -2.46% (active) | -12.2% (active) | -74.1% (active) | -38.6% (active) | -12.7% (active) | – | –
COc1cc(C(=O)/C=C/c2c(C)n([O-])c3ccc(C)cc3[n+]2=O)cc(OC)c1OC | 84.3% | 50.8% | 60% | -27.3% (active) | 26.6% | -40.9% (active) | 6.71% (active) | 95.3% | – | -17.3% (active) | 5.36% (active) | 78.3% | 36.9% | 96% | 73.7% | 13.2% | 52.8% | 81.2% | -30.2% (active) | -35.2% (active)
CC(=O)OC1Oc2cc(C)c(C)cc2-c2oc(=O)c(-c3cc4ccc(N(C)C)cc4oc3=O)cc21 (centres undefined) | 92.4% | 41.5% | 84.2% | 51.4% | 89.6% | 103% | 65.4% | – | 54.9% | 29.4% | 75.9% | 86.4% | 89.8% | 78.2% | 93.2% | 94.1% | 112% | 64.7% | -17.4% (active) | -41.6% (active)
CCC(c1ccc(O)cc1)C(CC)c1ccc(O)c(F)c1 (centres undefined) | 75.1% | 84.2% | 88.2% | 55.4% | 96.6% | 90.5% | 89.2% | – | – | 63.7% | 98.4% | 93.5% | 75.3% | 99% | 83% | 85.3% | 73.9% | 81.8% | 54.9% | –
CCOC(=O)C(Cc1cc(I)c(O)c(I)c1)NC(=O)c1ccccc1 (centres undefined) | 97.6% | 101% | 97.6% | 92.2% | 88.4% | 93.5% | 95.7% | – | 95.3% | 89.5% | 97.7% | 96.1% | 108% | 94.1% | 99% | 108% | 87% | 106% | 91.5% | 88.9%
O=C(CO[N+](=O)[O-])Nc1ccc(C(=O)/C=C/c2ccc3c(c2)OCO3)cc1 | 119% | 99.7% | 95.4% | 77.1% | 111% | 99.2% | 93% | 107% | – | 46.8% | 75.8% | 96.5% | 96.1% | 111% | 48.3% | 80.6% | 103% | 84.5% | 99.7% | –
Cc1ccc2cnc(N)c(C#Cc3cncc(C(=O)Nc4ccc(CN5CCN(C)CC5)c(C(F)(F)F)c4)c3)c2c1 | -62.1% (active) | -93.9% (active) | -97.5% (active) | -93.3% (active) | -94.4% (active) | -99.6% (active) | -95.1% (active) | – | -45% (active) | -31.4% (active) | -85.4% (active) | -89% (active) | -88% (active) | -17.5% (active) | -59.8% (active) | -97.6% (active) | -39.2% (active) | -67.2% (active) | -54.8% (active) | -31.2% (active)
COc1ccc(-n2c(C)nc3c(c(C)nn3-c3ccccc3)c2=O)cc1 | 36.4% | 32% | 42% | 44.3% | 55.4% | 29.2% | 34.4% | -27.8% (active) | – | 5.55% (active) | 6.61% (active) | 30.6% | 36.8% | 45.1% | 20.3% | -32.6% (active) | 21.6% | -12.9% (active) | 12.2% | –
O=S(=O)(NCCCNc1cc(-c2cn(-c3ccccc3)nc2-c2ccccc2)ccn1)c1ccc(C(F)(F)F)cc1 | 79% | 46.4% | 63% | 40.4% | 72.3% | – | 52.4% | 70.6% | 50.2% | 44.1% | 54.6% | – | 58.7% | 68.9% | 59.2% | 72% | 61% | 46.2% | 29.4% | 39.3%
CCCCCCCCCC(=O)Oc1ccc(/C(=C(/C)Cc2cccc(OC)c2)c2ccc(OCCN(C)C)cc2)cc1 | 107% | 94.7% | 99.2% | 92.5% | 109% | 110% | 102% | – | 103% | 106% | 108% | 101% | 115% | 113% | 110% | 109% | 108% | 98.4% | 115% | 106%
CC1=CC(=O)CC(C)(C)[C@@]1(O)/C=C/[C@@H](C)O | 112% | 91.6% | 105% | 95.3% | 108% | 109% | 97.2% | – | 104% | 109% | 90.1% | 103% | 106% | 113% | 107% | 108% | 105% | 95.6% | 108% | 111%
COc1cc(-c2c3c(nc4c2c(C)nn4-c2ccccc2)-c2ccccc2C(=O)C3=O)cc(OC)c1OC | 72.3% | 98.3% | 90.5% | 73.1% | – | 82.3% | 74.4% | 83.7% | 54.4% | 55.2% | 80.1% | 103% | 78.5% | 104% | 94.9% | -29.4% (active) | 111% | 79.7% | 52.5% | –
O=C1C(Cl)=C(Cl)C(=O)c2c1nc1n2CCCC1 | 88.1% | 95.9% | 96.5% | 88.8% | 60% | -8.54% (active) | 100% | – | 11.7% | 99.3% | 100% | 116% | 117% | 90.8% | 104% | 82.5% | 105% | 93.5% | 9.16% (active) | –
COc1cc(OC)c(/C=C/S(=O)(=O)Cc2cnc(OC)c(N)c2)c(OC)c1 | 24.2% | 37.9% | 23.7% | 25.5% | 27.9% | 25.7% | 34% | – | 15.8% | 29.1% | 18.9% | 55.2% | 50.3% | 11.9% | 29.4% | -13.5% (active) | 47.5% | 7.65% (active) | 1.79% (active) | -6.9% (active)
